# Measurements taken from PubChem BioAssay AID504832 (National Center for Advancing Translational Sciences (NCATS), 2011).
# Several values for one entry are separate records, joined by “and”; a condition that tells them apart may be missing. Equal entries are not always repeated. About 18,000 (5.8%) of roughly 310,000 compounds were called active. Inconclusive results (about 22%) are left out. Calls come from the whole dose curve; as a rule, active = well fitted inhibition curve with a large enough effect; inconclusive = small, poorly fitted or top-dose-only effect, or another doubt; inactive = no such curve, though single readings can be large or run the other way. The list comes from a sample in which actives are over-represented; it also holds similar structures and randomly drawn compounds. Some compounds were tested as several samples or in several runs, with calls that do not always agree.
# Experiment: Primary qHTS for delayed death inhibitors of the malarial parasite plastid, 48 hour incubation
# Details: P. falciparum luciferase growth in erythrocytes; series mostly up to 28.7 µM; activity change, negative = inhibition: at the top concentration
# How it was run: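 Here the parasites carry a stable luciferase gene and grow inside erythrocytes in Albumax-based RPMI medium with compound for one erythrocytic cycle. Activity is scored as loss of luminescent signal.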
# % is set by controls: 0 for no effect and ±100 for the full control effect; potency is the fitted concentration of half-maximal effect.
SMILES,"activity change, negative = inhibition",Potency
Oc1ccc2ccccc2c1N=Nc1nccs1,–,13.1 µM (active)
COc1ccc(N(CC(=O)Nc2ccc(C)cc2C)S(=O)(=O)c2ccccc2[N+](=O)[O-])c(OC)c1,–,9.28 µM (active)
CCc1cccc(CC)c1NC(=O)COc1ccccc1C(=O)c1cc(C#N)c(=O)n(C2CCCCC2)c1,–,5.86 µM (active)
CCOc1ccccc1NC(=O)NC1CCCCCCC1,-19.6% (inactive),–
COC(=O)c1cccc(N(CC(=O)NCC2CCCO2)C(=O)CCC(=O)Nc2cc(C)on2)c1 (stereo not drawn),7.34% (inactive),–
O=C(NCc1ccc(F)cc1)C1CCN(C(=O)Nc2ccc(F)cc2)CC1,0.721% (inactive),–
CS(=O)(=O)c1ccccc1C(=O)Nc1ccc2sccc2c1,8.68% (inactive),–
CN(C)CCN(C(=O)C1=COCCO1)c1nc2ccc(Cl)cc2s1,-18.3% (inactive),–
Cc1cc(-c2ccc(S(=O)(=O)N3CCc4ccccc4C3)s2)on1,0.317% (inactive),–
CC(=O)N(CC(O)CO)c1c(I)c(C(=O)NCC(O)CO)c(I)c(C(=O)NCC(O)CO)c1I (stereo not drawn),–,inactive and 15.1 µM (active)
COc1cccc(CNC(=O)C2CCCN(S(=O)(=O)N3CC(C)CC(C)C3)C2)c1 (stereo not drawn),-1.35% (inactive),–
Cc1cc(NC(=O)CCC(=O)N(c2ccccc2)C(C(=O)NC2CCCC2)c2ccncc2)no1 (stereo not drawn),-15% (inactive),–
Cc1ccc(-n2c(SCC(=O)N/N=C/C=C/c3ccccc3[N+](=O)[O-])nc3ccccc3c2=O)cc1,–,13.1 µM (active)
COc1cc(/C=C2\SC(=S)N(Nc3ncc(C(F)(F)F)cc3Cl)C2=O)cc(OC)c1OC,4.07% (inactive),–
CCC1=Nc2cc(C(=O)NCCN3CCCC3)ccc2Sc2ccc(C)cc21,–,10.4 µM (active)
Cc1ccc(C(=O)NCC(=O)NCc2cc(=O)n(C)c(=O)n2C)cc1,20.1% (inactive),–
COc1cccc(NC(=O)CN(C)C(=O)CSC(=S)N2CCCC2)c1,6.54% (inactive),–
Cc1ccc(C(=O)Nc2ccc3c(c2)OCO3)cc1S(=O)(=O)N1CCCCC1,-24.7% (inactive),–
COc1ccc(Cl)cc1NC(=O)C(C)N1CCc2ccccc21 (stereo not drawn),–,6.57 µM (active)
Cn1c(Nc2ccccc2)cc(=O)n(C)c1=O,-11.8% (inactive),–
FC(F)(F)c1cnc(Oc2ccccc2-c2nnc(-c3ccc(Cl)cc3)o2)c(Cl)c1,–,4.15 µM (active)
COCCNC(=O)CN(C(=O)CCC(=O)Nc1cc(C)on1)c1ccc(C)cc1C,-0.34% (inactive),–
CC1CC(C)CN(CCCNC(=O)Cn2ncc3c([nH]c4ccccc43)c2=O)C1 (stereo not drawn),6.15% (inactive),–
COc1cccc(/C=N/Nc2ccc(Cl)nn2)c1,79.7% (inactive),–
CC(C)Cn1cnc2c1c(=O)n(CC(O)c1ccccc1)c(=O)n2CC(C)C (stereo not drawn),–,4.65 µM (active)
COC(=O)c1ccc(Nc2ncnc3sccc23)cc1,19.8% (inactive),–
CCCCOc1ccc(N(CC(=O)NCC2CCCO2)C(=O)CCC(=O)Nc2cc(C)ccn2)cc1 (stereo not drawn),–,9.28 µM (active)

SMILES,"activity change, negative = inhibition",Potency
CCN1CCN(C(=O)C2CCN(S(=O)(=O)c3cc(Cl)ccc3Cl)CC2)CC1,10.5% (inactive),–
O=C(Nc1ccccc1)N1CCN(C(=O)Nc2ccccc2)CC1,-2.63% (inactive),–
O=c1c(-c2ccc3c(c2)OCCO3)c(C(F)(F)F)oc2cc(O)cc(O)c12,-13.8% (inactive),–
COc1cc(COCC(O)CN2CCN(Cc3ccc4c(c3)OCO4)CC2)cc(OC)c1OC (stereo not drawn),0% (inactive),–
CCCc1ccc(C(=O)COC(=O)CN2C(=O)NC3(CCCCC3C)C2=O)cc1 (stereo not drawn),-24.2% (inactive),–
Cc1cccc(C(=O)N2CCCC(Nc3ccc(C(C)C)cc3)C2)n1 (stereo not drawn),18.1% (inactive),–
CCOC(=O)c1cc2c(n(-c3ccc(C)cc3)c1=O)CCCC2=O,-0.459% (inactive),–
COC(=O)C1=C(Nc2ccc(C)cc2)C=C(C)C(C(=O)OC)C1c1ccc(F)cc1 (stereo not drawn),–,3.7 µM (active)
COc1ccc(-c2nn(-c3ccccc3)cc2CN2CCCO2)c(F)c1,0.912% (inactive),–
CC(C)(C)NC(=O)C(c1ccco1)N(Cc1ccc2c(c1)OCO2)C(=O)Cn1nnc2ccccc21 (stereo not drawn),–,8.28 µM (active)
Cc1ccc(C(=O)NCC(=O)O)cc1S(=O)(=O)N1CCCCC1,17.3% (inactive),–
CS(=O)(=O)N(Cc1ccc(Cl)cc1)c1ccc(C(=O)NCCSCc2ccco2)cc1,13.7% (inactive),–
ClC(Cl)(Cl)c1ccccc1,4.79% (inactive),–
CC(Oc1ccc(Br)cc1)C(=O)NC1CCCCCC1 (stereo not drawn),2.7% (inactive),–
Cc1ccc(NC(=O)C/C(N)=N/O)cc1Cl,2.93% (inactive),–
Cc1c(CCOC(=O)c2cc([N+](=O)[O-])ccc2Cl)sc[n+]1CCCCS(=O)(=O)[O-],3.97% (inactive),–
Nc1cc(N)nc(SCc2ccc(Cl)cc2)n1,31.1% (inactive),–
CSCC[C@H](NC(=O)N1CCn2c1nc1ccccc12)C(=O)NC1CCCCC1,-18.4% (inactive),–
CC[C@@H](C)[C@H](NC(=O)CCc1c(C)c2cc3c4c(oc3c(C)c2oc1=O)CCCC4)C(=O)O,12% (inactive),–
COc1ccc(NC(=O)NN2CCN(C)CC2)c(OC)c1,-8.77% (inactive),–
O=C(c1ccc(Cn2cc([N+](=O)[O-])cn2)o1)N1CCCC1,11.5% (inactive),–
CCNC(=S)Nc1cccc(Cl)c1C,-16.4% (inactive),–
O=C(CN1C(=O)S/C(=C\c2ccccc2Cl)C1=O)NC1C=CS(=O)(=O)C1 (stereo not drawn),1.18% (inactive),–
Cc1c(Cl)c([N+](=O)[O-])nn1CC(=O)NCCCN1CCOCC1,24% (inactive),–
COc1ccccc1C(=O)NC(=O)COC(=O)c1ccco1,0.409% (inactive),–
N#Cc1ccc(CN2CCN(CC(=O)Nc3ccccc3C(=O)NC3CC3)CC2)cc1,-9.94% (inactive),–
